From PubChem
A selection: hits, their analogues and other compounds. The true share with any hit is near 2%.
SKKanGAS inh: blocks kanamycin growth of S. pyogenes SKKanGAS strain. BacTiter-Glo, 6 h. inhibition, % at 7.5 µM. 1.3% of 300,000 active. AID 1662;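 active = mean replicate score, as percent of positive control median, at least 50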;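 note: strain carries kanamycin resistance gene driven by streptokinase promoter and grows in 40 µg/ml kanamycin; loss of luminescence reflects streptokinase promoter inhibition or plain growth inhibition; 0% = median of DMSO wells and 100% = positive control at its reference dose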
PolyA inhibitor: inhibitors of polyadenylation in S. cerevisiae. S. cerevisiae SKY197-pL101 polyadenylation reporter, beta-gal luminescence; efflux-impaired pdr1/pdr3 knockout yeast; score 100 = 6 SD above DMSO. 0.02% of 300,000 active. AID 1875. activity score, % at 12 µM;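 active = lowest replicate activity score at least 50, where 100 means six control SD above control mean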;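 note: yeast exposed to compound for 9 h at 30 °C; higher score means more reporter readthrough which indicates perturbed polyadenylation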
Platelet DG rel: modulates dense granule release in human platelets. 0.22% of 300,000 active. AID 1663. inhibition, %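 (compounds screened at 7.5 µM in platelet-rich plasma)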. human platelet-rich plasma, SFLLRN dense granule ATP release, luminescence;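 active = mean replicate score, as percent of positive control, at or above 50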
Calb FLC: affects C. albicans growth with fluconazole; C. albicans CaCi-2 (fluconazole-resistant clinical isolate) + fluconazole, Alamar Blue growth, 48 h; growth inhibition, % (test concentration not listed); 0.57% of 300,000 active;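 active = growth inhibition above about 58% in most replicates, limit read from the data, passing the limit was not always enough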;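 note: all wells also contain fluconazole at 8 µg/ml as a sub-toxic cotreatment; 0% = median of DMSO wells and 100% = median of geldanamycin control wells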
Yeast superoxide: caloric restriction mimetics inhibiting age-related superoxide in yeast | S. cerevisiae aged cells, superoxide DHE fluorescence; active compounds read low | superoxide response (% of plate mean), % at 10 µM | 0.18% of 330,000 active | AID 2690;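 active = superoxide response under a set limit, about three screen SD below normal, cut at about 65% in these data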;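 note: yeast aged for seven days with compound at 30 °C before DHE staining; 100% = average MFI of all compound-treated wells on the plate with controls excluded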
An asterisk follows results filed as active; . = not tested or not shown.

SMILES	SKKanGAS inh	PolyA inhibitor	Platelet DG rel	Calb FLC	Yeast superoxide
CC1CCCCN1S(=O)(=O)c1ccc(C(=O)Nc2nnc(-c3ccccc3Cl)o2)cc1 (stereo unspecified)	97*	-3	-4	10	121
CC(=O)c1c(O)cc(O)cc1CC(=O)O	2	-12	4	13	102
O/N=C1\CCCc2c1nc(-c1ccccc1F)n2O	-8	-9	-16	-8	80
Cc1cccc(C)c1Oc1nc(-c2ccccc2)ncc1S(=O)(=O)c1ccccc1	51*	-5	3	-2	81
O=c1cc(N2CCCCC2)c(-c2ccccc2)nn1Cc1ccc(Cl)cc1Cl	105*	2	-11	20	97
Cc1ccc(CNC(=O)CN2CCN(c3ccc(F)cc3)CC2)cc1	-8	4	7	-9	121
COc1ccc(Br)cc1CN1CCSCC1	6	4	2	8	104
Cc1ccc2nc(-c3ccc(N)cc3)sc2c1	54*	9	23	3	86
COc1ccc(CN2CCc3ccc(NC(=O)c4ccncc4)cc3C2)c(F)c1	50*	-10	4	-7	99
COc1cccc(-c2nnc(NC(=O)c3cccc(F)c3)o2)c1	87*	18	28	7	128
Cc1ccc(S(=O)(=O)NCCOc2cc(C)ccc2C)cc1	-3	15	5	-8	92
Cc1cc(C(=O)N/N=C/c2cc(Cl)cc([N+](=O)[O-])c2O)c2ccccc2n1	114*	2	5	79*	141
Cc1ccc(C)c(NC(=O)CCc2nnc3ccc(N4CCCCC4)nn23)c1	1	8	-1	-3	115
CC(C)(C)c1ccc(C(=O)NNc2ccc(F)cc2F)cc1	-6	-2	0	87*	107
CCOC(=O)N1CCC(N2C(=O)c3ccccc3C2Nc2cc(Cl)c(OC)cc2OC)CC1 (stereo unspecified)	1	2	0	3	112
Cc1cc(/C=C2\SC(=S)N(C)C2=O)c(C)n1-c1cccc(O)c1	91*	-5	14	2	105
Cc1ccccc1N=CC1=C(O)c2ccccc2C1=O	22	-31	58*	-3	102
Cc1nn(-c2ccccc2)c(C)c1/C=N/NC(=O)c1cc(-c2cccc3ccccc23)n[nH]1	51*	18	1	29	91
COc1ccc(-c2c(C(F)(F)F)[nH]n3c(=O)cc(-c4ccccc4)nc23)cc1	56*	6	-8	-1	114
CC(=O)OCC1=C(C(=O)O)N2C(=O)C(NC(=O)C(C)Cn3cc(Cl)cn3)C2SC1 (stereo unspecified)	115*	7	-5	-13	107
O=C(N/N=C/c1c[nH]c2ccccc12)c1[nH]c2ccc(Br)cc2c1-c1ccccc1	73*	-8	-8	17	.
O=C(O)c1ccc(NC(=O)c2cccc(S(=O)(=O)Nc3ccc(C(=O)O)cc3)c2)cc1	-8	3	15	-8	107
O=C1CC(Sc2nnnn2-c2ccccc2)C(=O)N1c1cccc(Cl)c1 (stereo unspecified)	0	-8	55*	-4	112
CCOc1ccc(/C=C2\SC(=S)N(NS(=O)(=O)c3ccccc3)C2=O)cc1OC	37	-1	8	25	111
O=C(NC12CC3CC(CC(C3)C1)C2)c1ccc(Br)o1	2	-1	-3	-24	102
SMILES	SKKanGAS inh	PolyA inhibitor	Platelet DG rel	Calb FLC	Yeast superoxide
COc1ccc(C(=O)Nc2ccc3c(c2)C(=O)N(C)C3=O)cc1OC	1	-8	31	-11	110
CCC1(C(=O)OC)NC(c2ccco2)C2C(=O)N(c3ccc(C)cc3)C(=O)C21 (stereo unspecified)	0	6	4	0	92
O=C1c2ccccc2C(=O)N1CSc1nnc(Nc2ccccc2)s1	-16	0	0	5	103
CC(C)(CO)NCC(O)COc1ccc2c(c1)CCC2 (stereo unspecified)	-11	15	51*	-3	94
Cc1ccc(C(C)C)c(OCc2nn(CC(=O)c3ccc(OC(F)F)cc3)c3[n+]2CCCCC3)c1	71*	0	-96	90*	102
COc1cc2cc(Oc3ccc4ccc(=O)oc4c3)c(=O)oc2cc1OC(C)=O	46	13	0	9	77
Cc1ccc(-c2nc(N/N=C/c3ccncc3)c3ccccc3n2)cc1	9	-9	109*	26	103
Cc1cc(N2C(=O)C(O)=C(C(=O)c3cc4ccccc4o3)C2c2ccc(Br)cc2)no1 (stereo unspecified)	87*	-10	3	40	133
O=C(O)c1ccc(N/N=C/c2ccc(-c3cc(Cl)ccc3Cl)o2)cc1	76*	-5	-2	7	111
COC(=O)[C@]1(C)N[C@H](CN(C)C(=O)c2ccc(F)cc2)[C@@H]2C(=O)N(Cc3ccccc3)C(=O)[C@@H]21	.	.	.	.	101
O=C(O)CCC(=O)Nc1nc2nccc(-c3ccccc3)n2n1	0	3	-1	-1	105
